# Data taken from ChEMBL document CHEMBL1961873, “Compounds: GSK PKIS; Assays: Nanosyn kinase panel” (2012).
# Biological target: Serine/threonine-protein kinase 26 (Homo sapiens) (UniProt Q9P289);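 further: mean inhibition of MST4 kinase activity, reported from the GSK PKIS inhibitor-set screening panel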
# Conditions: at 1 µM
# Sequence of Serine/threonine-protein kinase 26 (Homo sapiens) (Q9P289 2-416 limits assumed): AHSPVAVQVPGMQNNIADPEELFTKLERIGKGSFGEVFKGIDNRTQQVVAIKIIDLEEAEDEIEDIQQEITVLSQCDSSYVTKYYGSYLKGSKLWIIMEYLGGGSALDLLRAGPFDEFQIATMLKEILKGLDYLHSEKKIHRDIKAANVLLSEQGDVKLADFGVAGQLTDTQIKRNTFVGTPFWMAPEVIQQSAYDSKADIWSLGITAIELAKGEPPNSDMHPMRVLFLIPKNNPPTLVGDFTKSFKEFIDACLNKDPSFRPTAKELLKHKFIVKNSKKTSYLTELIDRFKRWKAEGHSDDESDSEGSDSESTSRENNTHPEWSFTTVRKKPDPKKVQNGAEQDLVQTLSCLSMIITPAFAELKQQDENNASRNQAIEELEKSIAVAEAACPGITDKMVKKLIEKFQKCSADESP
row,SMILES,inhibition [%]
1,CN1CCC(n2cnc(-c3ccc(F)cc3)c2-c2ccnc(N)n2)CC1,1.62
2,NC(=O)c1sc(-n2cnc3ccc(C(F)(F)F)cc32)cc1OCc1ccccc1Br,0.41
3,CN(C)CCOc1ccc(-c2nc(-c3ccncc3)c(-c3ccc4c(c3)CC/C4=N\O)[nH]2)cc1,-0.6
4,CCCN(CCS(C)(=O)=O)Cc1ccc(-c2ccc3ncnc(Nc4ccc(OCc5cccc(F)c5)c(Cl)c4)c3c2)o1,2.97
5,CCc1nn2ncccc2c1-c1ccnc(NC2CC2)n1,1.56
6,CCNC(=O)O[C@H]1CN[C@H](C#Cc2cc3ncnc(Nc4ccc(OCc5cccc(F)c5)c(Cl)c4)c3s2)C1,-0.79
7,CNC(=O)c1cccc(C#Cc2cncnc2Nc2ccc(OCc3cccc(F)c3)c(Cl)c2)c1,4.41
8,CCN1CCC(CC(=O)Nc2n[nH]c3nnc(-c4cccc(F)c4F)cc23)CC1,1.9
9,c1cc(-c2cnn3nc(N4CCOCC4)ccc23)nc(NC2CC2)n1,-4.91
10,CS(=O)(=O)CCNCc1coc(-c2ccc3ncnc(Nc4ccc(OCc5ccccc5)cc4)c3c2)c1,2.64
11,COc1ccc(-c2cc3c(N)ncnc3o2)cc1,0.97
12,N#Cc1c(NC(=O)CN2CCOCC2)sc2c1CCCC2,-0.59
13,Clc1ccc(-c2nn3ncccc3c2-c2ccnc(Nc3ccccc3)n2)cc1,2.44
14,COc1cc(/C=N/Nc2ncnc3[nH]ncc23)ccc1O,5.4
15,CC(C)(CO)CNC(=O)c1ccc2c(c1)/C(=N/Nc1ccc(S(N)(=O)=O)cc1)C(=O)N2,7.27
16,Cc1ccc(O)cc1Nc1ccnc2cc(-c3ccccn3)ccc12,-0.53
17,Fc1ccc(-c2nn3ccccc3c2-c2ccncc2)cc1,2.42

row,SMILES,inhibition [%]
1,c1ccc(-c2nc3n(c2-c2ccc4c(c2)OCO4)CCC3)nc1,-1.91
2,N#Cc1c(NC(=O)c2ccc(F)cc2)sc2c1CCCC2,2.43
3,COc1cc(N2CCN(C(C)C)CC2)ccc1Nc1nc(Nc2ccc(F)cc2C(N)=O)c2cc[nH]c2n1,2.73
4,COc1cc2c(cc1Nc1nc(Nc3ccsc3C(N)=O)c3cc[nH]c3n1)N(C(=O)CN(C)C)CCC2(C)C,0.56
5,O=S(=O)(CCNCc1ccc(-c2ccc3ncnc(Nc4ccc(OCc5cccc(F)c5)c(Cl)c4)c3c2)o1)c1ccccc1,-0.49
6,CCOc1ccc2c(-c3ccnc(Nc4cccc(C(F)(F)F)c4)n3)cnn2n1,0.13
7,Cc1ccc2c(-c3ccnc(Nc4ccccc4)n3)c(-c3ccc(F)cc3)nn2n1,0
8,CNC(=O)c1cc(-c2ccc(F)cc2)cc(-c2ccc(S(=O)(=O)N3CCCC3)cc2)c1N,-1.61
9,CCn1cc(-c2ccnc3[nH]ccc23)c(-c2cccc(NC(=O)Nc3ccc(OCc4ccccc4)cc3)c2)n1,-5.19
10,COc1cc(Nc2nccc(Nc3ccc4c(C)n[nH]c4c3)n2)cc(OC)c1OC,3
11,CCn1c(-c2nonc2N)nc2c(C#CC(C)(C)O)nc(OC[C@H](N)c3ccccc3)cc21,28.1
12,c1ccc(COc2ccc(Nc3ncnc4ccc(-c5ccco5)cc34)cc2)cc1,1.35
13,Nc1ncc(-c2cccc(S(N)(=O)=O)c2)c2scc(-c3ccc(F)c(Cl)c3)c12,2.44
14,CS(=O)(=O)CCNCc1ccc(-c2ccc3ncnc(Nc4ccc(OCc5ccccc5)c(C(F)(F)F)c4)c3c2)o1,-2.67
15,CCN(CC)S(=O)(=O)c1ccc(OC)c(Nc2ncc(-c3ccccc3)o2)c1,2.13
16,NS(=O)(=O)c1ccc(N/N=C2\C(=O)Nc3ccc4ncccc4c32)cc1,72.5
17,COC(=O)Nc1nc2ccc(Oc3ccc(NC(=O)Nc4cccc(Cl)c4)cc3)cc2[nH]1,1.03

# Biological target: Serine/threonine-protein kinase PAK 1 (Homo sapiens) (UniProt Q13153);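 further: values are mean PAK1 inhibition from the GSK PKIS kinase inhibitor set screen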
# Conditions: at 0.1 µM
# Sequence of Serine/threonine-protein kinase PAK 1 (Homo sapiens) (Q13153 whole entry): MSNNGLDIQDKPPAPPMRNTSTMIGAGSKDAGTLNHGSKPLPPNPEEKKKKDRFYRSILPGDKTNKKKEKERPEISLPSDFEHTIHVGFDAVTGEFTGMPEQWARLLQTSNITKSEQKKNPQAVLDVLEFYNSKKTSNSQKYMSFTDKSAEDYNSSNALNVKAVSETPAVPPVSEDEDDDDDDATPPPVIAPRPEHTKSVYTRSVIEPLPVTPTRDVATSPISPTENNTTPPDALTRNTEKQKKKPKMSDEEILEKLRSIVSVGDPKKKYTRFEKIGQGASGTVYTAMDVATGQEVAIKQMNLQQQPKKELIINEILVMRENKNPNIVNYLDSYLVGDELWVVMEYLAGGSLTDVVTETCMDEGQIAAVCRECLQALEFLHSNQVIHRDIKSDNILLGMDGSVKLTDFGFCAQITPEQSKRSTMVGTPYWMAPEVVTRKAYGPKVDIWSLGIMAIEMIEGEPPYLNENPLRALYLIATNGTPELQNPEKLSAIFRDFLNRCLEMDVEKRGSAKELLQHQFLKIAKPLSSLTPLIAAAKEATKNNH
row,SMILES,inhibition [%]
1,CN1CCC(n2cnc(-c3ccc(F)cc3)c2-c2ccnc(N)n2)CC1,-0.17
2,NC(=O)c1sc(-n2cnc3ccc(C(F)(F)F)cc32)cc1OCc1ccccc1Br,5.7
3,CN(C)CCOc1ccc(-c2nc(-c3ccncc3)c(-c3ccc4c(c3)CC/C4=N\O)[nH]2)cc1,4.61
4,CCCN(CCS(C)(=O)=O)Cc1ccc(-c2ccc3ncnc(Nc4ccc(OCc5cccc(F)c5)c(Cl)c4)c3c2)o1,5.02
5,CCc1nn2ncccc2c1-c1ccnc(NC2CC2)n1,3.36
6,CCNC(=O)O[C@H]1CN[C@H](C#Cc2cc3ncnc(Nc4ccc(OCc5cccc(F)c5)c(Cl)c4)c3s2)C1,1.87
7,CNC(=O)c1cccc(C#Cc2cncnc2Nc2ccc(OCc3cccc(F)c3)c(Cl)c2)c1,2.05
8,CCN1CCC(CC(=O)Nc2n[nH]c3nnc(-c4cccc(F)c4F)cc23)CC1,3.95
9,c1cc(-c2cnn3nc(N4CCOCC4)ccc23)nc(NC2CC2)n1,-0.13
10,CS(=O)(=O)CCNCc1coc(-c2ccc3ncnc(Nc4ccc(OCc5ccccc5)cc4)c3c2)c1,2.37
11,COc1ccc(-c2cc3c(N)ncnc3o2)cc1,-2.64
12,N#Cc1c(NC(=O)CN2CCOCC2)sc2c1CCCC2,8.81
13,Clc1ccc(-c2nn3ncccc3c2-c2ccnc(Nc3ccccc3)n2)cc1,2.29
14,COc1cc(/C=N/Nc2ncnc3[nH]ncc23)ccc1O,1.82
15,CC(C)(CO)CNC(=O)c1ccc2c(c1)/C(=N/Nc1ccc(S(N)(=O)=O)cc1)C(=O)N2,3.17
16,Cc1ccc(O)cc1Nc1ccnc2cc(-c3ccccn3)ccc12,7.92
17,Fc1ccc(-c2nn3ccccc3c2-c2ccncc2)cc1,3.29

row,SMILES,inhibition [%]
1,c1ccc(-c2nc3n(c2-c2ccc4c(c2)OCO4)CCC3)nc1,3.44
2,N#Cc1c(NC(=O)c2ccc(F)cc2)sc2c1CCCC2,-0.82
3,COc1cc(N2CCN(C(C)C)CC2)ccc1Nc1nc(Nc2ccc(F)cc2C(N)=O)c2cc[nH]c2n1,3.63
4,COc1cc2c(cc1Nc1nc(Nc3ccsc3C(N)=O)c3cc[nH]c3n1)N(C(=O)CN(C)C)CCC2(C)C,8.7
5,O=S(=O)(CCNCc1ccc(-c2ccc3ncnc(Nc4ccc(OCc5cccc(F)c5)c(Cl)c4)c3c2)o1)c1ccccc1,10
6,CCOc1ccc2c(-c3ccnc(Nc4cccc(C(F)(F)F)c4)n3)cnn2n1,4.57
7,Cc1ccc2c(-c3ccnc(Nc4ccccc4)n3)c(-c3ccc(F)cc3)nn2n1,3.46
8,CNC(=O)c1cc(-c2ccc(F)cc2)cc(-c2ccc(S(=O)(=O)N3CCCC3)cc2)c1N,3.68
9,CCn1cc(-c2ccnc3[nH]ccc23)c(-c2cccc(NC(=O)Nc3ccc(OCc4ccccc4)cc3)c2)n1,0.97
10,COc1cc(Nc2nccc(Nc3ccc4c(C)n[nH]c4c3)n2)cc(OC)c1OC,2.19
11,CCn1c(-c2nonc2N)nc2c(C#CC(C)(C)O)nc(OC[C@H](N)c3ccccc3)cc21,1.29
12,c1ccc(COc2ccc(Nc3ncnc4ccc(-c5ccco5)cc34)cc2)cc1,5.7
13,Nc1ncc(-c2cccc(S(N)(=O)=O)c2)c2scc(-c3ccc(F)c(Cl)c3)c12,3.95
14,CS(=O)(=O)CCNCc1ccc(-c2ccc3ncnc(Nc4ccc(OCc5ccccc5)c(C(F)(F)F)c4)c3c2)o1,4.26
15,CCN(CC)S(=O)(=O)c1ccc(OC)c(Nc2ncc(-c3ccccc3)o2)c1,-1.78
16,NS(=O)(=O)c1ccc(N/N=C2\C(=O)Nc3ccc4ncccc4c32)cc1,5.44
17,COC(=O)Nc1nc2ccc(Oc3ccc(NC(=O)Nc4cccc(Cl)c4)cc3)cc2[nH]1,5.21
